PfHsp40 rescue = restores yeast growth despite PfHsp40 toxicity. S. cerevisiae expressing PfHsp40, growth rescue, ATP luminescence. AID 504582. growth rescue, % at 12.5 µM. 0.68% of 340,000 active; in the data active = growth rescue above about 28%, passing the limit was not always enough; inconclusive = no clear call, values can overlap the other calls;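 note: yeast W303a lacking pdr1 and pdr3 grown in galactose medium; growth measured after three days at 30 °C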
BoNT F protease = inhibitors of Botulinum neurotoxin F light chain protease. AID 588497. 0.22% of 360,000 active. Multiplex microsphere protease cleavage assay, flow cytometry. inhibition, % at 10 µM; in the data active = inhibition above about 35%, passing the limit was not always enough; inconclusive = no clear call, values can overlap the other calls; note: plate controls were buffer without enzyme for full effect and enzyme alone for no effect
BoNT-A LC inh2 = inhibitors of Botulinum neurotoxin A light chain protease. multiplex microsphere protease substrate cleavage, flow cytometry. 0.17% of 360,000 active. inhibition, % at 10 µM. AID 588499; note: plate controls were buffer without enzyme for full effect and enzyme alone for no effect
Anthrax LF prot = blocks Bacillus anthracis lethal factor protease; inhibition, % at 10 µM; P15917; 0.12% of 360,000 active; AID 588501; multiplex microsphere protease cleavage assay, LF; note: plate controls were buffer without enzyme for full effect and enzyme alone for no effect
Target sequence (P15917 whole entry, looked up): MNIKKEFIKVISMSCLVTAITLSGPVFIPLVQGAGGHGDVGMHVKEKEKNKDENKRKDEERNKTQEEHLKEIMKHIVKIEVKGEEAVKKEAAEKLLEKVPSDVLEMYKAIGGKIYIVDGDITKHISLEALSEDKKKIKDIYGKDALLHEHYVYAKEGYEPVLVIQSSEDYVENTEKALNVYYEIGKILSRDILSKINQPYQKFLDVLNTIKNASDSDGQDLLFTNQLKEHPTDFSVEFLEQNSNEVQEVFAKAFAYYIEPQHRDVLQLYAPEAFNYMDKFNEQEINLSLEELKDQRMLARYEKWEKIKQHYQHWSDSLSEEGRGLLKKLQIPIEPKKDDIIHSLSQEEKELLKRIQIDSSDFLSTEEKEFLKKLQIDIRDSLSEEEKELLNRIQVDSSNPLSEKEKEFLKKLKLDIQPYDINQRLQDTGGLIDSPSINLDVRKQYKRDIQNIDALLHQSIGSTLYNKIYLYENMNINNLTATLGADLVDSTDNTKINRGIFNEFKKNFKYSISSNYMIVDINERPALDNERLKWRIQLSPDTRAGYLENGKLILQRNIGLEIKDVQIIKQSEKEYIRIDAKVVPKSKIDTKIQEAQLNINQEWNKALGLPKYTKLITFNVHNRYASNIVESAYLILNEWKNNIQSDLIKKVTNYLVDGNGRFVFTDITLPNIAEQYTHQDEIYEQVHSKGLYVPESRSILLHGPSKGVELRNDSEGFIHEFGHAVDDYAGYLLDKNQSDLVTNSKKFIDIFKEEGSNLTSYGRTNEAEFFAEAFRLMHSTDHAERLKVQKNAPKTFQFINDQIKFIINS
MazF activator = MazEF (E. coli) toxin RNase activation | FAM/BHQ RNA-DNA oligo cleavage fluorescence, 5 h | activation, % at 20 µM | 0.32% of 350,000 active | AID 504720; in the data active = activation above about 50%
Bead autofluor = counter-screen for toxin protease inhibitors: compound fluorescence. compound autofluorescence counterscreen, microsphere flow cytometry; stronger effect = higher value. 3.1% of 360,000 active. AID 624483. fluorescence intensity (concentration not given with the values); in the data active = fluorescence intensity above about 16000; inconclusive = no clear call, values can overlap the other calls
* = called active by the depositor; ? = inconclusive; / = no result given. Only some compounds are listed: those with a hit (about 4.3% of all), similar ones and a draw of the others. Cut-off read from the data, not from the text of the source, unless noted: active = inhibition above about 30%; inconclusive = no clear call, values can overlap the other calls; inactive = below that.

SMILES | PfHsp40 rescue | BoNT F protease | BoNT-A LC inh2 | Anthrax LF prot | MazF activator | Bead autofluor
CCN(CC)CCCCOc1ccccc1OC | 0 | -1 | 1 | -2 | -3 | 20460*
COCCCNC(=O)Cn1cnc2c(OCc3ccccc3)ncnc21 | 0 | -5 | 0 | 1 | 5 | 3033
CC(=O)Nc1ccc(OCC(O)CN2CCN(S(=O)(=O)c3ccc(NC(C)=O)cc3)CC2)cc1 (stereo unspecified) | 0 | -5 | 0 | -3 | -6 | 11196
CCOC(=O)NC1(C(F)(F)F)NC(=O)N(Cc2ccco2)C1=O (stereo unspecified) | 2 | 0 | ? | 2 | 10 | 16624*
Cn1c(=O)[nH]c(=O)c2c1nc(CN1CCN(c3cccc(Cl)c3)CC1)n2CCc1ccccc1 | 1 | -9 | -2 | -2 | -5 | 16970*
CSc1ccc(CCCCCCOC(=O)C(C)(C)C)cc1 | -1 | -6 | -1 | 0 | -2 | 2846
Cc1nnc(SCC(=O)c2c[nH]c3ccccc23)n1C1CC1 | -2 | 2 | 4 | 23 | 8 | 7575
CSc1nsc(SCC(=O)Nc2c(C)n(C)n(-c3ccccc3)c2=O)n1 | 0 | 1 | 2 | 1 | 1 | 20801*
CP(=O)(Nc1ccc(Cl)cc1)c1nc2c(s1)CCCC2 (stereo unspecified) | 0 | -2 | 0 | -1 | -2 | 4233
COc1ccc(N2C(=O)c3ccc(C(=O)Nc4ccccc4OC)cc3C2=O)cc1 | -2 | ? | 4 | -12 | -4 | 2927
c1ccc(-c2ncc(-c3ccn[nH]3)s2)cc1 | 65* | 2 | 0 | 1 | 7 | 4320
CC(=O)c1cnc(Nc2cccc(Cl)c2Cl)s1 | 0 | -5 | 0 | 1 | 0 | 4964
C[C@H](CO)N1C[C@H](C)[C@H](CN(C)C(=O)Nc2ccccc2F)OCc2cnnn2CCCC1=O | / | 4 | 0 | -6 | 10 | 4006
COc1ccc(OC)c(NC(=O)CCN2CCN(CCO)CC2)c1 | 0 | -19 | -1 | 1 | 4 | 4973
COC(=O)c1ccc(NC(=O)CSCc2ccccc2)cc1 | 0 | -3 | 1 | 1 | 2 | 2728
O=S(=O)(Nc1nc2ccccc2nc1N1CCc2ccccc2C1)c1ccc(Cl)cc1 | 1 | 3 | 2 | -2 | 18 | 7188
COc1ccc2oc(=O)c(-c3nc(C)cs3)cc2c1 | 2 | 12 | ? | 7 | 1 | 20394*
C[C@H](CO)NC(=O)c1nc[nH]c1C(=O)N[C@H](C)c1ccccc1 | / | 0 | 0 | -10 | 7 | 3737
C=CCn1c(C)cc(C(=O)CN2NS(=O)(=O)c3ccccc3C2=O)c1C | -1 | -7 | -2 | -5 | 57* | 5150
O=C(CN1C(=O)c2cccnc2Oc2ccc(Cl)cc21)N1CCOCC1 | 1 | 3 | 1 | -1 | 2 | 4912
Cn1nnnc1SCCNCc1ccc(Cl)cc1 | -2 | -9 | ? | -2 | -1 | 17333*
Cc1ccc(OCC(=O)Nc2ccc(Cl)cc2C(=O)c2ccccc2)cc1 | -1 | -12 | -2 | -2 | -2 | 2308
CCN(CC)S(=O)(=O)c1ccc(C(=O)Oc2coc(CSc3nc(C)cc(C)n3)cc2=O)cc1 | 72* | 3 | 1 | -2 | -1 | 2437
CCCCCc1nc2ccccc2c(=O)n1-c1ccc(Cl)cc1[N+](=O)[O-] | -1 | -6 | -3 | 0 | 0 | 23302*
O=C(CSc1nc2ccccc2c(=O)n1CC1CCCO1)NCC1CCCO1 (stereo unspecified) | 0 | 8 | ? | -8 | 3 | 17453*
SMILES | PfHsp40 rescue | BoNT F protease | BoNT-A LC inh2 | Anthrax LF prot | MazF activator | Bead autofluor
COc1ccccc1-c1nnc(SC2CCc3ccccc3NC2=O)s1 (stereo unspecified) | 0 | -2 | ? | 2 | -11 | 20615*
Cc1cc(C)n(-c2nc(NCCN(C)C)c3c4c(sc3n2)COC(C)(C)C4)n1 | / | 29 | 1 | ? | 13 | 3541
CCc1ccc([C@H]2[C@@H]3C(=O)C[C@@H]4C(=O)N(C5CCCCC5)C(=O)[C@@H]4[C@@H]3CN2S(=O)(=O)c2ccc(C)cc2)cc1 | / | 5 | 1 | 6 | / | 5518
CCOC(=O)c1c(-c2ccc(C)o2)csc1NC(=O)CN(C)CC(=O)Nc1ccc(C)cc1 | 1 | 1 | 1 | -4 | -17 | 20236*
Cc1nc(NCC2CCCO2)c2oc3ccccc3c2n1 (stereo unspecified) | 0 | 4 | 3 | 0 | 1 | 21375*
COc1ccc(Cc2nnc(NC(=O)c3ccc(OC)c(OC)c3)s2)cc1OC | 1 | -8 | -1 | -1 | 8 | 4416
Cc1cccn2cc(CNc3ccccc3)nc12 | -1 | -6 | -1 | -2 | -11 | 20732*

Assay outcomes (PubChem BioAssay)
